# Results reported in the supplement of paper PMC8728848.
# Many of the other results were omitted from the sample, so the strongest signals are more common in it than they were.
# B1: Gal 12 (Homo sapiens), Q96DT0 (protein)
# chain: MSQPSGGRAPGTRIYSWSCPTVMSPGEKLDPIPDSFILQPPVFHPVVPYVTTIFGGLHAGKMVMLQGVVPLDAHRFQVDFQCGCSLCPRPDIAFHFNPRFHTTKPHVICNTLHGGRWQREARWPHLALRRGSSFLILFLFGNEEVKVSVNGQHFLHFRYRLPLSHVDTLGIFGDILVEAVGFLNINPFVEGSREYPAGHPFLLMSPRLEVPCSHALPQGLSPGQVIIVRGLVLQEPKHFTVSLRDQAAHAPVTLRASFADRTLAWISRWGQKKLISAPFLFYPQRFFEVLLLFQEGGLKLALNGQGLGATSMNQQALEQLRELRISGSVQLYCVHS
# Columns and labels:
# Test in all cases: glycan array binding signal (z-score within array); higher = stronger binding
# Conditions in all cases: glycan notation: IUPAC condensed, linker removed
# [1] = target: Gal(b1-4)GlcNAc(b1-6)GalNAc
# Outline: (§1)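 Glycan array binding is given as a within-array Z-score, which can be read as non-binding when negative. The arrays, 3228 of them, came from the Consortium for Functional Glycomics database and were retained only where the protein sequence was available. Z-scores were averaged across arrays of the same protein sequence at different concentrations or buffers and across linkers.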
# [2] = target: Gal(b1-4)GlcNAc(b1-6)[Gal(b1-4)GlcNAc(b1-3)]GalNAc
# Outline: as §1
# Gal(b1-4)GlcNAc6P = target: Gal(b1-4)GlcNAc6P
# Outline: as §1
# Gal3S(b1-4)Glc = target: Gal3S(b1-4)Glc
# Outline: as §1
# [3] = target: Gal3S(b1-4)[Fuc(a1-3)]Glc6S
# Outline: as §1
# [4] = target: Gal3S(b1-4)[Fuc(a1-3)]GlcNAc
# Outline: as §1
# Gal3S4S(b1-4)GlcNAc = target: Gal3S4S(b1-4)GlcNAc
# Outline: as §1
# GalNAc4S6S(b1-4)GlcNAc = target: GalNAc4S6S(b1-4)GlcNAc
# Outline: as §1
# [5] = target: GlcNAc(b1-2)Man(a1-3)[GlcNAc(b1-4)][GlcNAc(b1-2)Man(a1-6)]Man(b1-4)GlcNAc(b1-4)GlcNAc
# Outline: as §1
# [6] = target: GlcNAc(b1-2)[GlcNAc(b1-6)]Man(a1-6)[GlcNAc(b1-2)Man(a1-3)][GlcNAc(b1-4)]Man(b1-4)GlcNAc(b1-4)GlcNAc
# Outline: as §1
# [7] = target: GlcNAc(b1-3)Gal(b1-4)GlcNAc
# Outline: as §1
# [8] = target: GlcNAc(b1-3)Gal(b1-4)GlcNAc(b1-3)Gal(b1-4)GlcNAc(b1-2)[GlcNAc(b1-3)Gal(b1-4)GlcNAc(b1-3)Gal(b1-4)GlcNAc(b1-6)]Man(a1-6)[GlcNAc(b1-3)Gal(b1-4)GlcNAc(b1-3)Gal(b1-4)GlcNAc(b1-2)Man(a1-3)]Man(b1-4)GlcNAc(b1-4)[Fuc(a1-6)]GlcNAc
# Outline: as §1
# [9] = target: GlcNAc(b1-3)[GlcNAc(b1-6)]Gal(b1-4)GlcNAc
# Outline: as §1
# [10] = target: GlcNAc(b1-4)GlcNAc(b1-4)GlcNAc(b1-4)GlcNAc(b1-4)GlcNAc
# Outline: as §1
# Kdn(a2-3)Gal(b1-3)GalNAc = target: Kdn(a2-3)Gal(b1-3)GalNAc
# Outline: as §1
# [11] = target: Man(a1-3)[Man(a1-6)]Man(b1-4)GlcNAc(b1-4)GlcNAc
# Outline: as §1
# Man(a1-6)Man = target: Man(a1-6)Man
# Outline: as §1
# [12] = target: Neu5Ac(a2-3)Gal(b1-3)GalNAc(b1-4)[Neu5Ac(a2-3)]Gal(b1-4)Glc
# Outline: as §1
# [13] = target: Neu5Ac(a2-3)Gal(b1-3)[Fuc(a1-4)]GlcNAc(b1-3)Gal(b1-3)[Fuc(a1-4)]GlcNAc
# Outline: as §1
# [14] = target: Neu5Ac(a2-3)Gal(b1-4)GlcNAc(b1-3)Gal
# Outline: as §1
# [15] = target: Neu5Ac(a2-3)Gal(b1-4)GlcNAc(b1-3)Gal(b1-4)GlcNAc(b1-6)[Gal(b1-3)]GalNAc
# Outline: as §1
# [16] = target: Neu5Ac(a2-3)Gal(b1-4)[Fuc(a1-3)]GlcNAc(b1-3)GalNAc
# Outline: as §1
# [17] = target: Neu5Ac(a2-3)[GalNAc(b1-4)]Gal(b1-4)GlcNAc(b1-3)GalNAc
# Outline: as §1
# [18] = target: Neu5Ac(a2-6)Gal(b1-4)GlcNAc(b1-2)[Neu5Ac(a2-6)Gal(b1-4)GlcNAc(b1-4)]Man(a1-3)[GlcNAc(b1-4)][Neu5Ac(a2-6)Gal(b1-4)GlcNAc(b1-4)Man(a1-6)]Man(b1-4)GlcNAc(b1-4)GlcNAc
# Outline: as §1
# [19] = target: Neu5Ac(a2-8)Neu5Ac(a2-3)Gal(b1-3)GalNAc(b1-4)[Neu5Ac(a2-3)]Gal(b1-4)Glc
# Outline: as §1
binder,measurement,setting,value
B1,glycan array binding signal (z-score),[1],0.417
same,glycan array binding signal (z-score),[2],0.954
same,glycan array binding signal (z-score),Gal(b1-4)GlcNAc6P,0.272
same,glycan array binding signal (z-score),Gal3S(b1-4)Glc,0.451
same,glycan array binding signal (z-score),[3],3.19
same,glycan array binding signal (z-score),[4],2.76
same,glycan array binding signal (z-score),Gal3S4S(b1-4)GlcNAc,0.103
same,glycan array binding signal (z-score),GalNAc4S6S(b1-4)GlcNAc,-0.099
same,glycan array binding signal (z-score),[5],0.085
same,glycan array binding signal (z-score),[6],-0.54
same,glycan array binding signal (z-score),[7],-0.475
same,glycan array binding signal (z-score),[8],0.115
same,glycan array binding signal (z-score),[9],-0.57
same,glycan array binding signal (z-score),[10],-0.139
same,glycan array binding signal (z-score),Kdn(a2-3)Gal(b1-3)GalNAc,0.39
same,glycan array binding signal (z-score),[11],-0.172
same,glycan array binding signal (z-score),Man(a1-6)Man,-0.442
same,glycan array binding signal (z-score),[12],0.416
same,glycan array binding signal (z-score),[13],-0.082
same,glycan array binding signal (z-score),[14],-0.004
same,glycan array binding signal (z-score),[15],-0.81
same,glycan array binding signal (z-score),[16],2.37
same,glycan array binding signal (z-score),[17],-0.063
same,glycan array binding signal (z-score),[18],0.922
same,glycan array binding signal (z-score),[19],-0.299
